# Results published in ChEMBL document CHEMBL2218924, “A broad activity screen in support of a chemogenomic map for kinase signalling research and drug discovery” (Biochem J, 2013).
# Experiments:
# [1] = target: T1, Ephrin type-A receptor 3 (Homo sapiens) (UniProt P29320); conditions: at 10 µM
# T1 sequence (whole entry): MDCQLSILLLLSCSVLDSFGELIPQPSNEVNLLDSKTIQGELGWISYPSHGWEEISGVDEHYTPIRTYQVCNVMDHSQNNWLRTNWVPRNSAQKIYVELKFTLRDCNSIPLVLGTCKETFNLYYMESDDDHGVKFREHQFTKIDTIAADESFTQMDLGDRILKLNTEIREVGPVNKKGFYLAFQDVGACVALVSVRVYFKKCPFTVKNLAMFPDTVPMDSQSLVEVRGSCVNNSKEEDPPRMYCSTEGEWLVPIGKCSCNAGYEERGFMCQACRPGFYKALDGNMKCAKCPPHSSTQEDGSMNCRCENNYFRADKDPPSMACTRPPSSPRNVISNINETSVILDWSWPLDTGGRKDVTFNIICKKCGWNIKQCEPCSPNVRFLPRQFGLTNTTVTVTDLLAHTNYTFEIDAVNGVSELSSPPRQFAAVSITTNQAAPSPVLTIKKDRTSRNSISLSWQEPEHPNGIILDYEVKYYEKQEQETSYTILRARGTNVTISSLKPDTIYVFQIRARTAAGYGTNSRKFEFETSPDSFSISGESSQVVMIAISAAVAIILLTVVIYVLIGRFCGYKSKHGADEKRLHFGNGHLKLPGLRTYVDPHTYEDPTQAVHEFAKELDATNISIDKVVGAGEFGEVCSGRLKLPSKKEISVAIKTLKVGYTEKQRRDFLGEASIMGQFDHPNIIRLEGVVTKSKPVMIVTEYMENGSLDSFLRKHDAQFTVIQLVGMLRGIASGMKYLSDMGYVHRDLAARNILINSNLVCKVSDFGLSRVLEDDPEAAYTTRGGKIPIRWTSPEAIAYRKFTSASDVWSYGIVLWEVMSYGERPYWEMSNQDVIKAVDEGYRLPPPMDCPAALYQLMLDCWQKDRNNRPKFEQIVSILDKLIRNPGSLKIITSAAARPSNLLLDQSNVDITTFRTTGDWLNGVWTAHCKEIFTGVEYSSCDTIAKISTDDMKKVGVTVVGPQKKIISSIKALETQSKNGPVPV
# [2] = target: Ephrin type-A receptor 5 (Homo sapiens) (UniProt P54756); conditions: at 1 µM
# [3] = target: Ephrin type-A receptor 5 (Homo sapiens) (UniProt P54756); conditions: at 10 µM
# [4] = target: Ephrin type-A receptor 7 (Homo sapiens) (UniProt Q15375); conditions: at 1 µM
# [5] = target: Ephrin type-A receptor 7 (Homo sapiens) (UniProt Q15375); conditions: at 10 µM
# [6] = target: T2, Ephrin type-A receptor 8 (Homo sapiens) (UniProt P29322); conditions: at 1 µM
# T2 sequence (whole entry): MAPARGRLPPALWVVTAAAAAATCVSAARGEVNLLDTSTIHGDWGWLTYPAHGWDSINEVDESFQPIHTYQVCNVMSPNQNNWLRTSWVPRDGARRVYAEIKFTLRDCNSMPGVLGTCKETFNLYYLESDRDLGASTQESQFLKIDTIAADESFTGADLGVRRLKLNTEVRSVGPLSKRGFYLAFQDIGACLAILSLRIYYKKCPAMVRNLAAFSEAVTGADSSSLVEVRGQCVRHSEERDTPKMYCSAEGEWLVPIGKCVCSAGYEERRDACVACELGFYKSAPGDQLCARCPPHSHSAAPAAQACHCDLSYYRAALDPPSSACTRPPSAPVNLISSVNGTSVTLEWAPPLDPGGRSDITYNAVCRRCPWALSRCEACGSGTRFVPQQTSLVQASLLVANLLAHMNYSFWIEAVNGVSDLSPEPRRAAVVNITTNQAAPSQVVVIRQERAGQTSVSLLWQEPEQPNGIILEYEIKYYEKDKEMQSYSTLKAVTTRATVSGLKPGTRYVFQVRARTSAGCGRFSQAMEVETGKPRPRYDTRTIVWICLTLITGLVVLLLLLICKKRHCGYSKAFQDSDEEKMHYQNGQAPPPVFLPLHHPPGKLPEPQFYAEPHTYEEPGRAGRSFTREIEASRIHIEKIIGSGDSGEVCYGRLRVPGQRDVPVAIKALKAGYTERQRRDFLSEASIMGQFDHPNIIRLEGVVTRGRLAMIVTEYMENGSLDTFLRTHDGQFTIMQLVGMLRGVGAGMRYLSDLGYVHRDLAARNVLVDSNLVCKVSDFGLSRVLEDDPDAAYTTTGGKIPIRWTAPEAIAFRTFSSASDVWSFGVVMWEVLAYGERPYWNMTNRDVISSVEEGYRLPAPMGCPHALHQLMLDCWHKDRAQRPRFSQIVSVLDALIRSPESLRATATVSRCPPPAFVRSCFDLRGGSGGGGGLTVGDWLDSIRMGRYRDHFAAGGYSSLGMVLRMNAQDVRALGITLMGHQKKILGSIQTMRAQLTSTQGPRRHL
# [7] = target: T2, Ephrin type-A receptor 8 (Homo sapiens); conditions: at 10 µM
# [8] = target: T3, Ephrin type-B receptor 1 (Homo sapiens) (UniProt P54762); conditions: at 1 µM
# T3 sequence (whole entry): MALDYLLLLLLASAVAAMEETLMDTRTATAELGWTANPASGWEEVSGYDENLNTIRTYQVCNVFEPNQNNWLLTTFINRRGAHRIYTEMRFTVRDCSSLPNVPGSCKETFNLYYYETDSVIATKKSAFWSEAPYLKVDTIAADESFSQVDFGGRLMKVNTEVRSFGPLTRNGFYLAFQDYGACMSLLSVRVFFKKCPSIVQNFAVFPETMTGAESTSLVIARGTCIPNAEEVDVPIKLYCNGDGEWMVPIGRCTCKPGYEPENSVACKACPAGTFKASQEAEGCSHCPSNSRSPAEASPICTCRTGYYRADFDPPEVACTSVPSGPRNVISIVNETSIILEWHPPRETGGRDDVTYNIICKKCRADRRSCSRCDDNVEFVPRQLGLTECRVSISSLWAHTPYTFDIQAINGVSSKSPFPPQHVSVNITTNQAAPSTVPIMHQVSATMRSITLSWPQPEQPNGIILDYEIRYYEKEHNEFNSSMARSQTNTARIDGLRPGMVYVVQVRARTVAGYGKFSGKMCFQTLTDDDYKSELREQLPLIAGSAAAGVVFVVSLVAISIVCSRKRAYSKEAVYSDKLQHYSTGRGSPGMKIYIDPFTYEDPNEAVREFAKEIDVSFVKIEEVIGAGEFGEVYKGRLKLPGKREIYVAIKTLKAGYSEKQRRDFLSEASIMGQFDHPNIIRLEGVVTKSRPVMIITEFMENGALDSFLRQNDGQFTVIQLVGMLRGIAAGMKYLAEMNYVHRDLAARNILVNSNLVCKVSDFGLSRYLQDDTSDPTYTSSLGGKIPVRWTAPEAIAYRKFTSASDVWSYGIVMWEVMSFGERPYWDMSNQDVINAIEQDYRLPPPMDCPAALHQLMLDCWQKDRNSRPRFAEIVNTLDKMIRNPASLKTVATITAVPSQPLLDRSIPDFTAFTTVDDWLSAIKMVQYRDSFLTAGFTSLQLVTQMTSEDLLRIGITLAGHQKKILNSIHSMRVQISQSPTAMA
# [9] = target: T3, Ephrin type-B receptor 1 (Homo sapiens); conditions: at 10 µM
# [10] = target: T4, Ephrin type-B receptor 2 (Homo sapiens) (UniProt P29323); conditions: at 1 µM
# T4 sequence (whole entry): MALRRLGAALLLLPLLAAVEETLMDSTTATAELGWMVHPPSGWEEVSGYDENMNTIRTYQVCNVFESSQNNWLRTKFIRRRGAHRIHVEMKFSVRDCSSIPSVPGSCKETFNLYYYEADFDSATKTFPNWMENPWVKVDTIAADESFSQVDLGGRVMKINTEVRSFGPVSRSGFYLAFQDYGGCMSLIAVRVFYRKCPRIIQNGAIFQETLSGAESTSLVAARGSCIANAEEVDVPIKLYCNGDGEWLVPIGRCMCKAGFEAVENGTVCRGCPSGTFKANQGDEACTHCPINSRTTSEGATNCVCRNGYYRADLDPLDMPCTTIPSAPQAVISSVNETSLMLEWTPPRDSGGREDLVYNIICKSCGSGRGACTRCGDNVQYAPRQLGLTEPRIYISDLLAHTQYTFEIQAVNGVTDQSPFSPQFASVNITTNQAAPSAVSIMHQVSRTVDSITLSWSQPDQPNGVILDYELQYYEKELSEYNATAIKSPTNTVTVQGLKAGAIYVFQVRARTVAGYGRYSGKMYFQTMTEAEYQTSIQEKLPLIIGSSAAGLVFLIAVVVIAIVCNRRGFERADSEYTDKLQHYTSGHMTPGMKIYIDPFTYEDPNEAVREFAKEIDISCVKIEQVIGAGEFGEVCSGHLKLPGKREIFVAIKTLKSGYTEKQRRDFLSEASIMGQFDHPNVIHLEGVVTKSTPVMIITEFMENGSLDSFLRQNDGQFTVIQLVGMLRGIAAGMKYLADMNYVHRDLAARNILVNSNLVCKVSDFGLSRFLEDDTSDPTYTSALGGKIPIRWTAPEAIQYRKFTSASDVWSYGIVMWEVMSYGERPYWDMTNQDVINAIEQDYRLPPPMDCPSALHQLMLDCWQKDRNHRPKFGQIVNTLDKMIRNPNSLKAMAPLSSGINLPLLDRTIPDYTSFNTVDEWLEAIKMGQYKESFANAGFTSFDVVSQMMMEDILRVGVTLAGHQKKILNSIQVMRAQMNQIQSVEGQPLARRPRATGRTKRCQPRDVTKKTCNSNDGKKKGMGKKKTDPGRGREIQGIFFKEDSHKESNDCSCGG
# [11] = target: T4, Ephrin type-B receptor 2 (Homo sapiens); conditions: at 10 µM
# [12] = target: T5, Ephrin type-B receptor 3 (Homo sapiens) (UniProt P54753); conditions: at 1 µM
# T5 sequence (whole entry): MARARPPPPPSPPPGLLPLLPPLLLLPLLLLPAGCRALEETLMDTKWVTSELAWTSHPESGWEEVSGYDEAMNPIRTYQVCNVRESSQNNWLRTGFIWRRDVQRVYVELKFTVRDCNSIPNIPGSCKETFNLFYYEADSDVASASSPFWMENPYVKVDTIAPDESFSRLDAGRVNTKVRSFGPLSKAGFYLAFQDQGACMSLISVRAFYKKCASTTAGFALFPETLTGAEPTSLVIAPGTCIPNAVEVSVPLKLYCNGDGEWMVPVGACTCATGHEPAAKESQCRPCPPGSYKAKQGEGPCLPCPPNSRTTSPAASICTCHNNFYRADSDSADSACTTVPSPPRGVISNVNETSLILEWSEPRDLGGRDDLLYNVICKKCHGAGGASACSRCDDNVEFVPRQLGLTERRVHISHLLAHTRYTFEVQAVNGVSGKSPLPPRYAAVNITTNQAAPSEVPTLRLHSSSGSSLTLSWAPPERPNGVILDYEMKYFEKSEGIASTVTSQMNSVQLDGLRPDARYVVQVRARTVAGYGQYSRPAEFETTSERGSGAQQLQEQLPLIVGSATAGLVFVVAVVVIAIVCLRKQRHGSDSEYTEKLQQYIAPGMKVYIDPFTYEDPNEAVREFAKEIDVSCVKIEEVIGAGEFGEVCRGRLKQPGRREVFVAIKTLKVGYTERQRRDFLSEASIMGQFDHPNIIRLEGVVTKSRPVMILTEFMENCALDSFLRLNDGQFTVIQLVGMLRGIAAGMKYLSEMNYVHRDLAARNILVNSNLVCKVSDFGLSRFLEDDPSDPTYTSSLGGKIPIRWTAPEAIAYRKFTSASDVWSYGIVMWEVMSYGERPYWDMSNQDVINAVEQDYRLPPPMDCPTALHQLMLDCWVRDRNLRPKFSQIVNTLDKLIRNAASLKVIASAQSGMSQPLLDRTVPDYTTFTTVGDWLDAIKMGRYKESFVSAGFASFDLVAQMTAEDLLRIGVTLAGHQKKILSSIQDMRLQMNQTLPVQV
# [13] = target: T6, Ephrin type-B receptor 4 (Homo sapiens) (UniProt P54760); conditions: at 1 µM
# T6 sequence (whole entry): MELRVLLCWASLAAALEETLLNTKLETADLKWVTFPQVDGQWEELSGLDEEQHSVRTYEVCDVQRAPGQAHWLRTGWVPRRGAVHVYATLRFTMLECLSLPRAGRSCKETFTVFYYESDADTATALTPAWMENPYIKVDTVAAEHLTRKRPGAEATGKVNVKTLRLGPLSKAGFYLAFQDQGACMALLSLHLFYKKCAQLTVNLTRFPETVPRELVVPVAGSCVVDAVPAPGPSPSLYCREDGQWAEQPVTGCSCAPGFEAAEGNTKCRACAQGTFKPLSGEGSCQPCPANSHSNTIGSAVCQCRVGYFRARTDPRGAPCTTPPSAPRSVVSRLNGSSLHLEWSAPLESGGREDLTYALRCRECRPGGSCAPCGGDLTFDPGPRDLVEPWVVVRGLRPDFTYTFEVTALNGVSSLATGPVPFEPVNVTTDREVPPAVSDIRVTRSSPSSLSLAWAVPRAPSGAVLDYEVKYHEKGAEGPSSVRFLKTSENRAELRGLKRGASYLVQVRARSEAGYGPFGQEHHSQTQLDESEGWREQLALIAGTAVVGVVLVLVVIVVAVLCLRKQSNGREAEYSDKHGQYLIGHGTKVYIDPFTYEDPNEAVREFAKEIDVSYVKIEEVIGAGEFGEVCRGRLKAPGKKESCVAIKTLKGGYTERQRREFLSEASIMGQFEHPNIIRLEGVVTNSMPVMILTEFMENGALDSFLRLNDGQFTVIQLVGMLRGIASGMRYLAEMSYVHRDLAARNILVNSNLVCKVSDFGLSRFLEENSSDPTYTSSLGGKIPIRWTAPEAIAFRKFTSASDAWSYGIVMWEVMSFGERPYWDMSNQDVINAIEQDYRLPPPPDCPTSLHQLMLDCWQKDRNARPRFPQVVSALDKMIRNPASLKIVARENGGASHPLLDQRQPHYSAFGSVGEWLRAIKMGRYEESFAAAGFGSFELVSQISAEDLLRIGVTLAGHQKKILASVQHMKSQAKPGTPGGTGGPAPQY
# [14] = target: T6, Ephrin type-B receptor 4 (Homo sapiens); conditions: at 10 µM
# [15] = target: Receptor tyrosine-protein kinase erbB-4 (Homo sapiens) (UniProt Q15303); conditions: at 1 µM
# [16] = target: Receptor tyrosine-protein kinase erbB-4 (Homo sapiens) (UniProt Q15303); conditions: at 10 µM
# [17] = target: Focal adhesion kinase 1 (Homo sapiens) (UniProt Q05397); conditions: at 1 µM
# Focal adhesion kinase 1 (Homo sapiens), sequence (Q05397 2-1052 limits assumed): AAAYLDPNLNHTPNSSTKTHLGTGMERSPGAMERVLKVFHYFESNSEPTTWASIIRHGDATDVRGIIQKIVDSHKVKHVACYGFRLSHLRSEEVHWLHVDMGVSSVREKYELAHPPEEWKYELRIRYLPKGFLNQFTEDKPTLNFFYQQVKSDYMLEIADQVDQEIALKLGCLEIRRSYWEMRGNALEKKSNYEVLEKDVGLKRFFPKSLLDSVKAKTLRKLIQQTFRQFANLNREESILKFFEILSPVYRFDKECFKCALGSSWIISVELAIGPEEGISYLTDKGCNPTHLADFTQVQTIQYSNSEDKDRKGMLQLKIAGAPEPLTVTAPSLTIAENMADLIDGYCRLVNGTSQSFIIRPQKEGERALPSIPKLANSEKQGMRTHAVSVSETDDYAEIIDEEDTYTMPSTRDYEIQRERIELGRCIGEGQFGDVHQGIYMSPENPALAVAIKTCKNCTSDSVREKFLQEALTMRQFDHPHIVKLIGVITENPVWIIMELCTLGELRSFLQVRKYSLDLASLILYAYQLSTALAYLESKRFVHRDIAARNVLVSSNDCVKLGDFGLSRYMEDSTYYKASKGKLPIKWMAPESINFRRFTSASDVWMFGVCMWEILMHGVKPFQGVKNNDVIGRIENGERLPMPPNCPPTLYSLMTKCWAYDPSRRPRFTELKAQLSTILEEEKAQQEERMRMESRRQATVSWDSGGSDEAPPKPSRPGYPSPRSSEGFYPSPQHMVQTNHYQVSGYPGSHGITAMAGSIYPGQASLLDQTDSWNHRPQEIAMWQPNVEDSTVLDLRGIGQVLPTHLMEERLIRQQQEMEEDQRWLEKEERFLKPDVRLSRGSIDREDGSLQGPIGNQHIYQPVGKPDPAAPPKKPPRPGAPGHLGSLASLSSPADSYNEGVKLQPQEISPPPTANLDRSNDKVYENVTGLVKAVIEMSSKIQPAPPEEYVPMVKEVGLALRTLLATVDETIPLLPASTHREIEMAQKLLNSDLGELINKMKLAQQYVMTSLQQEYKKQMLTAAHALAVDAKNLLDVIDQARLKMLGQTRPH
# Ephrin type-A receptor 7 (Homo sapiens), sequence (Q15375 28-998 limits assumed): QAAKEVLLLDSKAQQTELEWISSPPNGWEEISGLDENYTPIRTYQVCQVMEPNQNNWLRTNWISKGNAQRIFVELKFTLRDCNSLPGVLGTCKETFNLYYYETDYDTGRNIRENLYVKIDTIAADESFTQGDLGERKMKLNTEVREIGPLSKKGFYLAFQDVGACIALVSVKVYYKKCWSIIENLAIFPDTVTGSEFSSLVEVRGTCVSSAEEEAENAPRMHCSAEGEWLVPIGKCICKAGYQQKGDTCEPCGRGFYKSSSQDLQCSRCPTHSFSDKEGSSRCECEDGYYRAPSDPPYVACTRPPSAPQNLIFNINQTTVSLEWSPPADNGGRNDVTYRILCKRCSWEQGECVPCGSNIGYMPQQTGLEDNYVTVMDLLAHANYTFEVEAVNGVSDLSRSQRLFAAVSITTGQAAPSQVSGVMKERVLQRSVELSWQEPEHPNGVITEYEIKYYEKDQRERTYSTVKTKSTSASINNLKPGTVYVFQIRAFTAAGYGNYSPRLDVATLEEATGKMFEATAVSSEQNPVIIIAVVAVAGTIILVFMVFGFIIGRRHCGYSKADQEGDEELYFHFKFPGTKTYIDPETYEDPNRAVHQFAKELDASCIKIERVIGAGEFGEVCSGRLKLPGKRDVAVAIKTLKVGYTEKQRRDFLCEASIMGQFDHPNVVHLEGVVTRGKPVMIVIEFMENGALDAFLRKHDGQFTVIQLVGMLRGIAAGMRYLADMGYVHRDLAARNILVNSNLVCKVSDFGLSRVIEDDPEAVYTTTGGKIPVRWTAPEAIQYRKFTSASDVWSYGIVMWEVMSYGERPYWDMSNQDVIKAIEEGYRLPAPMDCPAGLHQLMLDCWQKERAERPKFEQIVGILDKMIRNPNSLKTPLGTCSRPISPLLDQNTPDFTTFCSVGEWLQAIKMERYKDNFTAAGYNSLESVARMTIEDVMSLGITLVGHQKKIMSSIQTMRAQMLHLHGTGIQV
# Receptor tyrosine-protein kinase erbB-4 (Homo sapiens), sequence (Q15303 whole entry): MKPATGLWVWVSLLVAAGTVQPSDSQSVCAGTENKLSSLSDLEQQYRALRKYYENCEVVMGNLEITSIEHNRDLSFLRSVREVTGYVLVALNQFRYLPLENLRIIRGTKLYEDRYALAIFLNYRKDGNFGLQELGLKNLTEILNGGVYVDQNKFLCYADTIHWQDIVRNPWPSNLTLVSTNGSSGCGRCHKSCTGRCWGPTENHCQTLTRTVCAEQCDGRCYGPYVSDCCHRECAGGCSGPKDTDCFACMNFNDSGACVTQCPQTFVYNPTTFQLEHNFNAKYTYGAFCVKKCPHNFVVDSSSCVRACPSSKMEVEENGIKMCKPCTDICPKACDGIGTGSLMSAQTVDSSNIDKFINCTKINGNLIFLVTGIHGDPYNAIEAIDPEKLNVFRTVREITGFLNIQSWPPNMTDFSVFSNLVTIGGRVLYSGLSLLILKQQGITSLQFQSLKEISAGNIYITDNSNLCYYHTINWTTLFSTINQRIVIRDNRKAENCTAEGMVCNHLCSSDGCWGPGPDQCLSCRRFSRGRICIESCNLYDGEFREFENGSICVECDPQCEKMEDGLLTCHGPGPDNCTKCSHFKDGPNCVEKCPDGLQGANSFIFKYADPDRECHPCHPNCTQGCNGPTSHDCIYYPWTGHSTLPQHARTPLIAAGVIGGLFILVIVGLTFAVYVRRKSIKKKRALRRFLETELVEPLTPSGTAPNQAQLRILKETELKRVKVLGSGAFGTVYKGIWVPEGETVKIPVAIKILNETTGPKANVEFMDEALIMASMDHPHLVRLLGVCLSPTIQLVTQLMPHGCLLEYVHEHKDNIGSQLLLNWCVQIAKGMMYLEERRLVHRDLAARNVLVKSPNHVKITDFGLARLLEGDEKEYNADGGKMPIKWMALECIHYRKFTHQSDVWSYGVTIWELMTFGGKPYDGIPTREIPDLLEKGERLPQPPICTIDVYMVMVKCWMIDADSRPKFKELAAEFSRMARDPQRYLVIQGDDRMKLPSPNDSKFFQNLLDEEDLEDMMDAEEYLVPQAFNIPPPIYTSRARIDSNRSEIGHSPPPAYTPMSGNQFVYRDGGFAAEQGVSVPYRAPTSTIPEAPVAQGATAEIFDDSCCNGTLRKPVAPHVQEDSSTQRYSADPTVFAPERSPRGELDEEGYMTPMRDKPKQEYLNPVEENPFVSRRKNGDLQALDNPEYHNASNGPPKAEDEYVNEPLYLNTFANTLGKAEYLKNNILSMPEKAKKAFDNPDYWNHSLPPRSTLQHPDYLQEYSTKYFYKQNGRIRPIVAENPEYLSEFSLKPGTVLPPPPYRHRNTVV
# Ephrin type-A receptor 5 (Homo sapiens), sequence (P54756 whole entry): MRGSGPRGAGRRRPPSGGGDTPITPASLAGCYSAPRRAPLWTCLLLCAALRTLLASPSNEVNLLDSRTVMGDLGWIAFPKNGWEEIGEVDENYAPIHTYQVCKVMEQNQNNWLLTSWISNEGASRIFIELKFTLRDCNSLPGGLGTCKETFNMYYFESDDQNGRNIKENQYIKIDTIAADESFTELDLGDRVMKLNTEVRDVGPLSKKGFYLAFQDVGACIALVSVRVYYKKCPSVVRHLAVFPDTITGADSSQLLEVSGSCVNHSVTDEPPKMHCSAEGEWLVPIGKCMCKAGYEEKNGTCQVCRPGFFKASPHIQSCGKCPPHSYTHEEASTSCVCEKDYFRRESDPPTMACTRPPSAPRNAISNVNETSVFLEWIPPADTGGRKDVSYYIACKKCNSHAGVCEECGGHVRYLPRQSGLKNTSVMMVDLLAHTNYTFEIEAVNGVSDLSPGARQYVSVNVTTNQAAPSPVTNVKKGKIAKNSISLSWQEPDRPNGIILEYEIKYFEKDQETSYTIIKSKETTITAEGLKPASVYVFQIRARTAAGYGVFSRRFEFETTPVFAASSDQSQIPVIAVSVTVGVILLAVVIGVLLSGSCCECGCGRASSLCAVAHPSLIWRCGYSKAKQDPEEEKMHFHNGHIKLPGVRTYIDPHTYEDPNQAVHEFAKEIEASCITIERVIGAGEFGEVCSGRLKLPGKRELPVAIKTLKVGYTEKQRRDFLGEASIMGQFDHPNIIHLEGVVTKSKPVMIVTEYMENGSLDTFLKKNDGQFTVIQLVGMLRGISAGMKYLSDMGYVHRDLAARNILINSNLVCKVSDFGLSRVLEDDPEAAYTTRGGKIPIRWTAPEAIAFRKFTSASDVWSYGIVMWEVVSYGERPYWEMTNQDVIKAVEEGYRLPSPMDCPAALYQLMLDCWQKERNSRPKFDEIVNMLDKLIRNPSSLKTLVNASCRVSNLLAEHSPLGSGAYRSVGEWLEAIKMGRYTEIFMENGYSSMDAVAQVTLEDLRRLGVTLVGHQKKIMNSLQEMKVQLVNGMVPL
smiles,measurement,setting,value
Cn1nc2c3c(cccc31)C(=O)c1ccccc1-2,residual activity,[1],73%
same,residual activity,[2],110%
same,residual activity,[3],99%
same,residual activity,[4],95%
same,residual activity,[5],88%
same,residual activity,[6],94%
same,residual activity,[7],81%
same,residual activity,[8],94%
same,residual activity,[9],77%
same,residual activity,[10],108%
same,residual activity,[11],109%
same,residual activity,[12],104% (inactive)
same,residual activity,[13],87%
same,residual activity,[14],83%
same,residual activity,[15],93%
same,residual activity,[16],90%
same,residual activity,[17],95%
